Compound activity (PubChem)
This is a sample that favours compounds with a hit; in the whole collection about 4.6% have one here.
tim23-1 inh = inhibits growth of tim23-1 mutant yeast; S. cerevisiae tim23-1 growth, BacTiter-Glo luminescence, 24 h; inhibition, % at 20 µM; 1.3% of 330,000 active; AID 463212;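 active = growth inhibition of the mutant yeast at or above 50%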;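 note: temperature-sensitive mutant grown at 25 °C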
SKKanGAS inh = SKKanGAS growth inhibition; S. pyogenes SKKanGAS, kanamycin growth, BacTiter-Glo, 6 h; 1.3% of 300,000 active; inhibition, % at 7.5 µM;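 active = mean replicate score, as percent of positive control median, at least 50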;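 note: strain carries kanamycin resistance gene driven by streptokinase promoter and grows in 40 µg/ml kanamycin; loss of luminescence reflects streptokinase promoter inhibition or plain growth inhibition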
TIM10 inh = inhibits growth of TIM10 yeast strain | S. cerevisiae TIM10 strain growth, BacTiter-Glo luminescence, 24 h | inhibition, % at 10 µM | 1.4% of 330,000 active | AID 463195;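 active = inhibition of 40% or more at the single tested concentration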;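 note: wild-type TIM10 isogenic control strain grown at permissive 25 °C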
PfHsp90 set2 = reduces growth (ATP signal) of yeast expressing P. falciparum Hsp90 | S. cerevisiae expressing PfHsp90, BacTiter-Glo ATP, 48 h; yeast lacking PDR1 and PDR3 efflux regulators | inhibition, % at 9.4 µM | 0.32% of 310,000 active;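 active = every replicate shows inhibition above about 80%, whatever the replicate mean, limit read from the data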
tim10-1 inh = inhibits growth of tim10-1 mutant yeast. S. cerevisiae tim10-1 ts strain growth, BacTiter-Glo, 24 h. inhibition, % at 20 µM. 2.2% of 330,000 active;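 active = inhibition of at least 40%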;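 note: mutant grown at 25 °C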
NLRP3 yeast inh = inhibitors of NALP3 inflammasome in yeast | Yeast reconstituted NLRP3/ASC/caspase-1, beta-gal luminescence, 24 h | inhibition, % at 10 µM | 0.39% of 330,000 active | AID 2825;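 active = inhibition of 50% or more; inactive = inhibition below 50%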
tim10-1 confirm = confirmation of tim10-1 mutant yeast growth inhibitors; shares compounds with tim10-1 inh; S. cerevisiae tim10-1 ts strain growth, BacTiter-Glo, 24 h; inhibition, % at 20 µM; 56% of 7,400 active; AID 463213;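 active = inhibition of yeast growth at or above a set limit in either of two repeat tests at 20 µM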;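 note: tim10-1 mutant grown at permissive 25 °C to find synthetic lethal compounds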
TIM10 conf = confirmation of TIM10 yeast growth inhibitors. shares compounds with TIM10 inh. S. cerevisiae tim10 strain growth, BacTiter-Glo luminescence, 24 h. inhibition, % at 10 µM. 63% of 4,600 active;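 active = inhibition of yeast growth at or above a set limit in either of two replicates at 10 µM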; note: this counterscreen used the strain with wild-type TIM10
Hits are given with their value; . = inactive; ? = inconclusive; / = no result given.

SMILES | tim23-1 inh | SKKanGAS inh | TIM10 inh | PfHsp90 set2 | tim10-1 inh | NLRP3 yeast inh | tim10-1 confirm | TIM10 conf
C=CCN1C=C/C(=C\C=C(C#N)C#N)c2ccccc21 | . | . | . | . | . | . | / | /
S=c1[nH]nc(COc2ccccc2)n1C1CCCCC1 | . | . | . | . | . | . | / | /
Cn1cc(C(=O)CCl)c2ccccc21 | / | . | / | . | / | / | / | /
COc1ccc(C(=O)Nc2ccccc2C(=O)Nc2cc(C)ccn2)cc1 | . | . | 43.0 | . | . | . | / | 44.5
O=[N+]([O-])c1ccc(/C=N/n2cnc3ccccc32)s1 | . | . | 79.4 | 104.5 | 48.5 | . | 57.4 | 89.8
Nc1ccc(Cn2ccc3c4c(N)nc(N)nc4ccc32)cc1 | / | / | / | . | / | / | / | /
CCCCCn1c(CNC(=O)c2cccs2)nc2ccccc21 | . | . | . | . | . | . | / | /
O=C(N/N=C/c1ccco1)c1cc(-c2ccccc2)nc2ccccc12 | . | . | . | . | . | . | / | /
O=C(CN1C(=O)NC2(CCCCC2)C1=O)N1CCOCC1 | . | / | . | . | . | . | / | /
COc1ccccc1C(=O)COC(=O)CNS(=O)(=O)c1ccc(C)c(C)c1 | . | . | . | . | . | . | / | /
COc1cc2c(cc1NS(=O)(=O)N1CCCCC1)oc1ccccc12 | . | . | 43.8 | . | 41.1 | . | 37.0 | 35.2
COc1ccc(OCC(=O)O/N=C(\N)Cc2ccc(Cl)cc2Cl)cc1 | . | . | 49.6 | . | 63.5 | . | 62.6 | 45.9
O=C(Nc1ccc(Cl)c([N+](=O)[O-])c1)C(Sc1ccccc1)c1ccccc1 (stereo not drawn) | . | . | 42 | . | . | . | / | 43
Cc1nn(-c2ccccc2)c(Cl)c1/C=C/C(=O)c1ccccc1 | . | . | 46.5 | . | 40.6 | . | 47.8 | 39.9
N/C(Cc1cccc2ccccc12)=N\OC(=O)c1ccc2c(c1)OCO2 | . | . | 60.4 | . | 47.9 | . | 39.3 | 32.1
COCCn1cnnc1SCC(=O)Nc1cc(OC)c([N+](=O)[O-])cc1C | . | . | . | . | . | . | / | /
CCOc1nc(Nc2ccc(OC)cc2)nc(N2CCOCC2)n1 | . | . | . | . | . | . | / | /
COc1ccc(Cl)cc1C(=O)NNC(=O)c1cc2ccccc2o1 | . | / | . | / | . | . | / | /
COc1ccc(OCC(=O)O/N=C(\N)Cc2ccc(Cl)cc2)cc1 | . | . | 54.1 | . | 62.3 | . | 57.7 | .
Cc1ccccc1/C=C1\Sc2ccc(C(=O)N3CCN(c4ccccn4)CC3)cc2N(C)C1=O | . | ? | . | . | . | . | / | /
O=C(COc1cccc(NC(=O)c2ccccc2)c1)c1ccccc1 | . | . | . | . | . | . | / | /
CN1CCN(C(=O)CCN2C(=O)/C(=C/c3ccccc3Cl)SC2=S)CC1 | . | . | 43.5 | . | 44.1 | . | . | .
COC(=O)c1oc2ccccc2c1NC(=O)/C=C/C(=O)O | . | . | . | . | . | . | / | /
COc1cc2c(cc1OC)C(c1ccc(-c3ccc(Cl)cc3Cl)o1)=NCC2 | . | . | 47.6 | . | 51.1 | . | . | 35.6
Cc1nc2ccccc2n1/N=C/c1ccc([N+](=O)[O-])o1 | . | . | 78.1 | . | 73.6 | . | 71.7 | 88.4
SMILES | tim23-1 inh | SKKanGAS inh | TIM10 inh | PfHsp90 set2 | tim10-1 inh | NLRP3 yeast inh | tim10-1 confirm | TIM10 conf
O=C1[C@H]2[C@H](C=CC[C@H]2C(=O)N2CCOCC2)CCN1Cc1ccccc1 | . | . | . | . | . | . | / | /
Cc1cc(C)c(NC(=O)CSc2nnc(CNC(=O)c3ccco3)o2)c(C)c1 | . | . | . | . | . | . | / | /
COc1ccc(C(=O)/C=C/Nc2ccc(S(N)(=O)=O)cc2)cc1OC | . | . | . | . | . | . | / | /
CCCCNC(=S)Nc1ccc(SC(F)F)cc1 | . | . | 40.6 | . | 53.4 | . | 35.7 | 30.0
Cc1cccc(/C=N/NC(=O)c2ccc(NC(=O)c3ccc(Cl)cc3)cc2)n1 | . | . | . | . | 96.4 | . | . | /
Oc1ccc(-c2nccc(-c3ccc(Br)cc3)n2)cc1 | . | . | 41.3 | . | 46.9 | . | 48.5 | 63.5
CCN(CC)/C(Sc1ccccc1)=C(/C(Cl)=C(Cl)Cl)[N+](=O)[O-] | . | . | 41.5 | . | 46.0 | . | 32.6 | 34.6
Cc1ccc(/C(N)=N/OC(=O)COc2ccccc2Cl)cc1 | . | . | . | / | 61.4 | . | 41.8 | 43.4
Cc1ccc(Nc2ncccc2C(=O)NCc2cccs2)c(C)c1 | . | . | 50.6 | / | 48.9 | . | 33.2 | 39.0
O=C(Nc1ccc(Nc2ccccc2)cc1)C(Cl)Cl | . | . | . | . | . | . | / | /
Nc1cc(OC(=O)c2cccs2)nn1S(=O)(=O)c1ccc(F)cc1 | . | . | 52.6 | . | 41.2 | . | 31.1 | .
Cc1ccc(C(=O)Cn2c(C(=O)OCCO)cc3ccccc32)cc1 | . | . | . | . | . | . | / | /
S=C(NCc1ccco1)Nc1ccc(Oc2ccccc2)cc1 | . | . | 46.2 | . | 45.0 | . | . | 36.9
S=C(NCCCN1CCOCC1)Nc1cccc(-c2nnc3n2CCCCC3)c1 | . | . | . | . | . | . | / | /
O=C1S/C(=C\c2ccc(Cl)cc2)C(=O)N1CCn1cnnn1 | . | / | 43.3 | . | 42.9 | . | 34.7 | .
COc1cc2c(cc1OC)C(c1ccc(-c3cc(Cl)ccc3Cl)o1)=NCC2 | . | . | 45.1 | . | 45.8 | . | 43.5 | 45.5
CS/C(=N\S(=O)(=O)c1cccs1)Nc1ccc(F)c(Cl)c1 | . | . | . | . | . | . | / | /
O=C(/C=C/c1cccc([N+](=O)[O-])c1)NCCSCc1ccc(Cl)cc1Cl | . | . | . | . | 42 | . | 35 | /
COc1ccc(C(=O)C(CN2CCOCC2)c2ccccc2)cc1 (stereo not drawn) | . | . | 48.4 | . | 55.1 | . | 54.0 | 65.8
CSC1=N/C(=C\c2ccc(Br)o2)C(=O)S1 | . | . | . | . | . | . | / | /
CC(C)(C)c1cc(OC(=O)c2ccccc2F)ccc1O | . | . | 48.4 | . | 45.4 | . | . | 42.7
CN(C(=O)c1ccccc1[N+](=O)[O-])c1ccccc1C(=O)NCc1ccccc1 | . | . | . | . | . | . | / | /
COc1ccc(CNCCC(c2ccc(OC(C)C)cc2)c2ccccc2OC)cc1 (stereo not drawn) | . | . | . | . | . | . | / | /
Cc1c(OC(=O)CNC(=O)OC(C)(C)C)ccc2c3c(c(=O)oc12)CCC3 | . | / | 45.0 | . | 49.3 | . | 38.6 | 47.0
COc1ccc(Cl)cc1N1C(=O)CC(Sc2ccccc2N)C1=O (stereo not drawn) | . | . | . | . | . | . | / | /
CC(C)C(OC(=O)c1cc2sccc2n1C)C(=O)NCC1CCCO1 (stereo not drawn) | . | . | . | . | . | . | / | /
COc1ccc(Sc2ccc(-c3nc4cnccn4c3NC3CCCCC3)cc2OC)cc1 | . | / | . | . | . | . | / | /
COc1cc2c(cc1OC)C(c1ccc(-c3ccccc3Cl)o1)=NCC2 | . | . | 45.6 | / | 46.0 | . | 40.4 | 47.3
